# MCF10A rereplic = A quantitative high throughput screen for small molecules that induce DNA re-replication in MCF 10a normal breast cells; Potency, µM (highest dose often 46.1 µM), most hits filed as activators; 350,000 compounds, 2.9% hits; AID 624296, 2012; MCF 10A DNA re-replication, Hoechst nuclear intensity, 48 h; further: nearly all actives have a fitted effect of over 50% in size
# KB-3-1 cytotox = qHTS assay for MDR1-selective chemotherapeutics: Primary screen using the parental adenocarcinoma cell KB-3-1 | KB-3-1 viability, CellTiter-Glo ATP luminescence, 72 h | AID 1347075, 2019 | Potency, µM (highest dose often 46.1 µM), usual class: cytotoxic | 400,000 compounds, 1.4% hits; further: nearly all actives have a fitted effect of over 60% in size
#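 Using CellTiter-Glo luminescence, growth of non-resistant KB-3-1 adenocarcinoma cells is assessed 72 h after pin-tool compound addition at 37 °C. Normalized responses across the concentration series yield fitted curves.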
# SW480 rerep = A quantitative high throughput screen for small molecules that induce DNA re-replication in SW480 colon adenocarcinoma cells; SW480 DNA re-replication, Hoechst DNA content imaging, 48 h; 340,000 compounds, 1.8% hits; Potency, µM (highest dose often 46.1 µM), actives largely listed as activators; AID 624297, 2012; further: nearly all actives have a fitted effect of over 55% in size
#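 SW480 cells exposed to compounds for 48 hr at 37 C, 5% CO2, then Hoechst-stained 40 min. Nuclear DNA content imaged by fluorescence scanning (405 nm excitation, 500-530 nm emission); re-replication scored as increased high-intensity nuclei.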
# PINK1 modulator = A Quantitative High throughput Screen to Identify Chemical Modulators of PINK1 Expression; PINK1 immunofluorescence, high-content cytometry, 24 h; Potency, µM (series often up to 76.6 µM), actives largely listed as activators; 410,000 compounds, 0.2% hits; AID 624263, 2012; active means well fitted activation curve with a large enough effect; inconclusive means small, poorly fitted or top-dose-only effect; cell line not stated here; further: nearly all actives have a fitted effect of over 65% in size
#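 Stable cell line, 250 cells/well, 12 h attachment; compounds pinned at 5 concentrations, 24 h; CCCP control. Fixed with nuclear dye, primary antibodies 12 h at 10 degrees C, secondary plus cell stain; laser-scanning cytometer read.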
# KB-V1 MDR tox = qHTS assay for MDR1-selective chemotherapeutics: Primary screen using the drug-selected MDR subline cells KB-V1; KB-V1 MDR cells viability, CellTiter-Glo, 72 h; Potency, µM (highest dose often 46.1 µM), hits mostly cytotoxic; 400,000 compounds, 3.4% hits; AID 1347076, 2019; further: nearly all actives have a fitted effect of over 60% in size
#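 In this primary screen, KB-V1 cells overexpressing P-gp are incubated with library compounds (lowest to highest concentration) for 72 h at 37 degrees C before a luminescent ATP viability read.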
# Hits are given with their value; n = inactive; u = inconclusive; x = no result given; ! = not active in a repeat. Shown are actives, neighbours in structure and some others; about 6.7% of the full set was active somewhere. Unless noted, the call rests on the fitted dose curve; in most records, active means well fitted curve in the direction sought with a large enough effect; inconclusive means small, poorly fitted or top-dose-only effect, or another doubt; inactive means no such curve, though single readings can be large; an effect the other way counts as inactive or inconclusive.
SMILES,MCF10A rereplic,KB-3-1 cytotox,SW480 rerep,PINK1 modulator,KB-V1 MDR tox
COc1ccc(/C=C/C(=O)c2cc(F)ccc2OC(=O)c2ccccc2)cc1OC,u,u,1.3µM,n,u
CN1CCN(c2ccc(NC(=O)COc3cccc4ccccc34)cc2)CC1,n,n,n,n,n
Cn1c(CCN2CCN(c3ccccc3)CC2)nc2cc(NC(=O)c3ccco3)ccc21,n,n,n,n,n
COc1ccc2nc(C(F)(F)Cl)c(C#N)c(N)c2c1,u,n,u,n,n
Cc1cc(C)c(NC(=O)CSc2nc3ccc(NC(=O)CSc4nnnn4Cc4ccccc4)cc3s2)c(C)c1,n,n,n,n,6.51µM
Cc1ccc(C(=O)NCCS(=O)(=O)N2CCN(c3ccccc3F)CC2)cc1[N+](=O)[O-],n,n,n,n,n
COC(=O)[C@@H]1CCCN1Cc1ccc2c(c1)CN(Cc1coc3ccccc3c1=O)CCO2,x,x,x,n,x
COc1ccc(OC)c(-c2nnc(NC(=O)Nc3ccc4ccccc4c3)s2)c1,x,n,x,x,n
COc1ccc(N2C(=O)CS(=O)(=O)C23C(=O)N(Cc2c(F)cccc2Cl)c2ccccc23)cc1 (configuration not stated),x,n,x,n,n
COc1ccc(Nc2nnc(-c3ccc(N4CCOCC4)c([N+](=O)[O-])c3)c3ccccc23)cc1,n,n,n,n,16µM
COc1ccc(CN(C)C(=O)/C=C/c2ccc(S(=O)(=O)N3CCCCCC3)cc2)cc1,u,u,n,n,3.26µM
COc1ccc2c(c1)O[C@@H](c1ccc3c(c1)OCO3)[C@H](OC(=O)Nc1cc(OC)c(OC)c(OC)c1)C2=O,3.7µM,x,16µM,x,x
CN(C)/N=C/c1c(O)ccc2ccccc12,n,n,n,n,n
CCCCS(=O)(=O)/C=C\C=C/S(=O)(=O)CCCC,u,7.3µM,u,n,n
CN1CCN(C(c2ccccn2)c2cc(Cl)c3cccnc3c2O)CC1 (configuration not stated),n,n,u,n,n
COc1ccccc1-c1cc(C(=O)NCCc2ccccc2)no1,14.6µM,u,u,n,11.6µM!
O=C1C=CC(=C(c2ccc(O)cc2)c2ccc(O)cc2)C=C1,6.5µM,5.8µM,u,n,u
Cc1cccc(/C=C/c2nc3ccccc3c(=O)[nH]2)c1,8.2µM,u,5.17µM,n,u
CCOc1ccc(CNC(=O)c2ccc(Sc3ccc(Cl)cc3)c(NC(C)=O)c2)cc1,u,u,n,n,8.2µM
CCc1cc(C(=O)NCC2Cc3cccc(-c4ccc(C(=O)OC)cn4)c3O2)no1 (configuration not stated),x,x,x,n,x
Cc1ccccc1OCC(=O)N1N=C(c2cccnc2)CC1(O)C(F)(F)F (configuration not stated),n,n,n,n,20.6µM
Cc1ccc(NC(=O)COC(=O)c2ccccc2OCC(=O)Nc2ccc(Br)cc2)c(Br)c1,x,x,x,n,x
CCOc1ccc(/C=N/n2c(C3CCCCC3)n[nH]c2=S)cc1,10µM,n,n,n,n
COc1ccc(C(=O)NCc2ccc3[nH]c(C)cc3c2)cc1OC,4.61µM,n,n,n,n
Cc1ccccc1Cn1nnc2c(=O)[nH]c(C3CCN(C(=O)c4ccccc4)CC3)nc21,x,n,x,n,n
SMILES,MCF10A rereplic,KB-3-1 cytotox,SW480 rerep,PINK1 modulator,KB-V1 MDR tox
Cc1ccc2c(CN(C)Cc3ccc(OC(F)F)cc3)cc(=O)oc2c1C,n,u,n,n,16.4µM
O=S(=O)(c1ccc(F)cc1)c1snnc1-c1ccccc1,7.3µM,13µM,n,n,n
COc1ccc(NC(=S)N(C)CC2COc3ccccc3O2)cc1 (configuration not stated),0.651µM,n,n,n,u
CCn1c(CN2CCCCC2)nc2cc(NC(=O)c3ccc([N+](=O)[O-])cc3)ccc21,x,n,x,n,6.5µM
Cc1ccc(C(=O)NC(=S)N2CCN(c3ccccc3F)CC2)cc1,n,u,23.1µM,n,n
Cc1ccc(Cn2c(=N)c(C(=O)NCCN3CCOCC3)cc3c(=O)n4ccccc4nc32)cc1,0.581µM,n,u,n,n
COc1ccc(/C=C/c2cccc[n+]2C)c(O)c1,n,u,n,n,n
CCC(C)c1ccc(NC(=S)NCc2ccccc2OC)cc1 (configuration not stated),18.4µM,n,n,n,u
Cc1ccc(C=Cc2ccccn2)cc1,x,n,x,n,n
O=C(/C=C/c1ccccc1)c1c[nH]c2ccccc12,n,n,u,n,n
CN(Cc1cc(Cl)cc(Cl)c1)[C@H]1C[C@H]2c3[nH]c4ccccc4c3CCN2C(=O)[C@H]1CO,x,u,x,45µM,n
CCNC(=S)Nc1ccc(N(c2ccccc2)C(C)C)cc1,u,20.6µM,n,n,13µM
CCC(=O)N1CCc2nc(-c3ccccc3)sc2C1,u,n,n,n,n
Cc1ccccc1NC(=O)C(C)OC(=O)CCC(=O)c1ccccc1 (configuration not stated),x,n,x,n,n
COc1cc(OC)cc(-c2c(-c3ccc(F)cc3)c3cc(-c4cnc(OC)nc4)ccc3n2C)c1,n,n,n,n,u
C/C(=N\NC(=O)COc1ccc(C)cc1Br)c1cc([N+](=O)[O-])cs1,8.2µM,21µM,9.2µM,n,u
COc1ccc2c(c1)CCc1cnc(-n3ncc(C(=O)N(C)CCc4ccccn4)c3C)nc1-2,x,x,x,n,x
N#Cc1cccc(NC(=O)CSc2ccc3c4c(cccc24)C(=O)c2ccccc2-3)c1,7.3µM,u,u,n,21µM
O=C(Oc1c(CN2CCOCC2)cc(Cl)c2cccnc12)c1ccccc1Br,u,u,3.26µM,n,u
O=c1[nH]cnc2c1ccn2C1OC(CO)C(O)C1O (configuration not stated),2.1µM,15µM,n,n,16µM
Cc1c(NC(=O)c2ccc([N+](=O)[O-])o2)cccc1-c1nc2ncccc2o1,u,u,u,n,u
CCn1c(C)nc2cc(S(=O)(=O)N3CCCC3)ccc21,n,n,n,n,n
Nc1cccc(-c2cn3cc(C(F)(F)F)cc(Cl)c3n2)c1,n,n,n,n,u
O=C(NCCOc1ccccc1)c1ccc2n[nH]nc2c1,n,n,4.6µM,n,u
Cc1ccc(C)c(CSc2cn(CC(=O)N3CCCC3)c3ccccc23)c1,x,x,x,n,x
CC1=C/C(=N\OS(=O)(=O)c2ccccc2)C(C)=CC1=O,4µM,13µM,4.1µM,n,5.8µM
COc1cc(NC(=O)C2CCN(c3nc4ccccc4nc3C(F)(F)F)CC2)cc(OC)c1,x,n,x,n,u

# Compound activity deposited in PubChem by National Center for Advancing Translational Sciences (NCATS).
